Bioassay records deposited in PubChem by National Center for Advancing Translational Sciences (NCATS).
In the library only some 19% were active in any assay of this set; here they are far more common.
KB-3-1 tox – kills parental KB-3-1 adenocarcinoma cells; KB-3-1 viability, CellTiter-Glo ATP luminescence, 72 h; Potency, µM (highest dose often 46.1 µM), hits mostly cytotoxic; 400,000 tested, 1.4% active; AID 1347075; note: nearly all actives have a fitted effect of over 60% in size
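Multi-concentration cytotoxicity screen in KB-3-1 cells grown in DMEM lacking phenol red with 10% FBS. After 72 h at 37 °C with compound, ATP-dependent luminescence was recorded.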
DT40 TDP1 no CPT – qHTS for Inhibitors of human tyrosyl-DNA phosphodiesterase 1 (TDP1): qHTS in cells in absence of CPT. DT40 Tdp1-/- hTDP1 cells, no CPT, ATP luminescence, 48 h. Potency, µM (series often up to 46.2 µM), without a hit: top-dose activity change, negative = growth inhibition, hits mostly inhibitors. 420,000 tested, 15% active. AID 686978, 2013; note: nearly all actives have a fitted effect of over 55% in size
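Chicken DT40 Tdp1-/- cells stably complemented with human TDP1 were seeded at 400 cells/well with DMSO in place of 20 nM camptothecin. After compound pinning, cells grew at least 48 hr at 37 °C; viability read by CellTiter-Glo luminescence.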
TDP1 cell CPT – DT40-hTDP1 cell growth loss with CPT | chicken DT40 Tdp1-/-;hTDP1 cells + 20 nM CPT, ATP luminescence, 48 h | AID 686979 | 420,000 tested, 12% active | Potency, µM (series often up to 46.2 µM), for the others: at the top dose activity change, negative = growth inhibition, usual class: inhibitors; note: nearly all actives have a fitted effect of over 55% in size
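Chicken DT40 Tdp1-/- cells complemented with human TDP1, 400 cells/well, exposed to compounds plus 20 nM camptothecin for at least 48 h at 37 C; viability read as ATP content by CellTiter-Glo luminescence.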
KB-V1 cytotox – kills drug-selected multidrug resistant KB-V1 cells | KB-V1 MDR cells viability, CellTiter-Glo, 72 h | Potency, µM (doses to about 46.1 µM), usual class: cytotoxic | 400,000 tested, 3.4% active; note: nearly all actives have a fitted effect of over 60% in size
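In this primary screen, KB-V1 cells overexpressing P-gp are incubated with library compounds (lowest to highest concentration) for 72 h at 37 degrees C before a luminescent ATP viability read.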
HT1080 IDH1KD tx – toxicity to HT-1080 IDH1 knockdown cells (counter line); HT-1080 IDH1 knockdown viability, ATP luminescence, 48 h; Potency, µM (doses to about 46.1 µM), for inactives: top-dose activity, negative = toxicity, usual class: cytotoxic; 360,000 tested, 2% active; AID 686971;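 note: 0% = DMSO wells and -100% = cell-free medium wells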
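% activity derives from luminescence (CellTiter-Glo), normalised to DMSO and no-cell wells. HT-1080-IDH1KD cells, 750/well, had 48 h compound exposure at 37 °C.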
HT1080NT lethal – kills 2HG-producing HT-1080-NT fibrosarcoma cells; HT-1080-NT fibrosarcoma viability, CellTiter-Glo ATP luminescence, 48 h; Potency, µM (doses to about 46.1 µM), for the others: top-dose activity, negative = less viability, usual class: cytotoxic; 360,000 tested, 1.6% active; AID 686970;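 note: NT is the 2HG producing partner of a matched IDH1 knockdown line; 0% = DMSO-treated cells and -100% = media-only wells without cells; nearly all actives have a fitted effect of over 55% in size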
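Luminescent CellTiter-Glo readout after 48 hours of compound exposure at 37 degrees C defined viability of HT-1080-NT cells. Activity was normalized to DMSO wells and cell-free media wells; concentration-response curves were fitted and assigned curve classes.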
* marks the source's active call; other numbers are inactive results; i = inactive; ? = inconclusive; . = no result given; [ ] = dose if it differs, or a comment. Calls come from the whole dose curve; as a rule, active = well fitted curve in the direction sought with a large enough effect; inconclusive = small, poorly fitted or top-dose-only effect, or another doubt; inactive = no such curve, though single readings can be large; an effect the other way counts as inactive or inconclusive. Unless noted, % is set by controls: 0 for no effect and ±100 for the full control effect; potency is the fitted concentration of half-maximal effect.

SMILES | KB-3-1 tox | DT40 TDP1 no CPT | TDP1 cell CPT | KB-V1 cytotox | HT1080 IDH1KD tx | HT1080NT lethal
CC(C)[C@H]1CN=C2N(CCNC(=O)CCC3CCCCC3)[C@H](Cc3ccc(O)cc3)CN21 | i | 8.2µM* | 13µM* | i | -17% | -12%
COc1cc(/C=C/c2ccc3c(Br)cc(Br)c(O)c3n2)ccc1O | ? | 5.2µM* | 3.3µM* | i | ? | ?
Cc1ccccc1NC(=O)COC(=O)/C=C/c1cn(-c2ccccc2)nc1-c1cccnc1 | i | ? | -1% | i | 0% | 3%
CNC(=O)C1CCC(=O)N1Cc1ccccc1Cl (stereo unspecified) | i | -2% | -3% | i | 5% | 5%
C=CCNC(=S)NNC(=O)CCC(O)COCCC(C)C (stereo unspecified) | i | -14% | 1% | i | 13% | 22%
Cc1cccn2c(=O)c(/C=C(\C#N)C(=O)NC3CCS(=O)(=O)C3)c(N3CCC(C(N)=O)CC3)nc12 (stereo unspecified) | i | -5% | 3% | i | 13% | 7%
COc1cc(C(=O)N2CCN(C(=O)c3cc(-c4ccc(Br)cc4)n[nH]3)CC2)cc(OC)c1OC | i | 26µM* | 21µM* | i | -2% | 4%
Cc1cc(Cl)ccc1OCC(=O)N(Cc1sccc1C)C1CCS(=O)(=O)C1 (stereo unspecified) | . | 18µM* | 23µM* | . | . | .
Cc1cc2c(cc1C)-n1nnnc1C(N(C)Cc1ccccc1)C(=O)N2 (stereo unspecified) | i | 15µM* | 21µM* | ? | -2% | -6%
Cc1ccccc1NC(=O)c1ccc2nc(N3CCOCC3)sc2c1 | i | 15µM* | 18µM* | i | -1% | 0%
CCOC(=O)c1ccc(NC(=O)c2c(-c3c(F)cccc3Cl)noc2C)cc1 | ? | ? | ? | i | . | .
COc1ccccc1Nc1nc(C)nc(N)c1S(=O)(=O)c1ccccc1 | i | . | . | i | . | .
COc1ccc(/C=C(/NC(=O)c2ccccc2)c2nc3ccc(Cl)cc3[nH]2)cc1OC | ? | 21µM* | -95% | 12µM* | -15% | -11%
O=C1NC[C@H](CCCCN2CCN(CCc3ccc(O)cc3)C(=O)C2=O)N(CCc2ccc(O)cc2)C1=O | i | -6% | 3% | i | 7% | 14%
Cc1ccc(CNC(=O)COC(=O)c2ccc(Cl)c(N)c2)cc1 | i | -10% | 23µM* | i | 5% | 17%
OCCCNc1c2c(nc3cc(-c4ccc(Cl)cc4)nn13)CCC2 | i | ? | -30% | i | 2% | 10%
O=C(CCc1nc(-c2cccs2)no1)Nc1ccccc1[N+](=O)[O-] | i | ? | -8% | i | . | .
O=C(NCCc1ccccc1)C(=O)N/N=C/c1ccc2c(c1)OCO2 | ? | 21µM* | 23µM* | i | -3% | -7%
O=C(NCCN1C(=O)S/C(=C\c2ccc(F)cc2)C1=O)c1cccc(S(=O)(=O)N2CCOCC2)c1 | i | 16µM* | 23µM* | ? | -28% | -20%
COc1ccc(CNC(=O)Cn2c(=O)ccc3cc(S(=O)(=O)N4CCCC4)ccc32)cc1 | i | -24% | -11% | i | . | .
Cc1ncoc1C(=O)N1CCOc2ccc(CN3CCC(Oc4cccnc4)CC3)cc2C1 | . | -24% | 7% | . | . | .
C=CCn1c(=S)[nH]c2sc3c(c2c1=O)CCC3 | i | ? | ? | i | ? | 7.1µM*
Cc1ccc(C)c2c1[nH]c1ccccc12 | i | -15% | -19% | i | -18% | -24%
CC(SC(C)C(=O)NN=Cc1cccc(F)c1)C(=O)NN=Cc1cccc(F)c1 (stereo unspecified) | i | ? | ? | i | 1% | 8%
Cn1c(SCCOc2ccccc2Cl)nnc1-c1cccs1 | i | -3% | ? | 18µM* | -13% | -26%
